# Data published in the supplement of paper PMC11417369.
# ± gives the standard deviation of the averaged measurements. Over roughly 25,000 sequences, “ln(normalized median fluorescence intensity)” has its median near 10; the highest 2% begin near 12. For the sample, the highest values were picked, then their nearest neighbours and some sequences at random.
# Test system: PfAP2-G AP2 domain (GST-tagged)
# Assay: gcPBM binding intensity (ln(normalized median fluorescence intensity)); higher = stronger DNA binding
# Outline: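 For binding intensity, the highest Masliner-normalised natural-log median intensity across replicate spots of either probe orientation was taken. Protein bound to the array was stained with Alexa488 anti-GST antibody and scanned at 488 nm. The protein, GST-tagged P. falciparum DNA-binding domains from E. coli at about 25 μg on average, had been applied for 1 h to an Agilent 4 × 180k array of primer-extended double-stranded 36-bp intergenic genomic probes and negative controls.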
row,Sequence,gcPBM binding intensity (ln)
1,AATAAACATAGATGTACACACATATACAGATATATA [CACACA_site5570],11.5 ± 1
2,AAACAAAATGGTAACACACACATATATAAATATGTA [CACACA_site6994],10.2 ± 0.35
3,AAAATGTGCCCACGCGTACACACAAAAAAAGAAAAA [CACACA_site2004],11.6 ± 0.79
4,ATAAATATACCAATCGGTACACATTTATACAAACAA [XGTACX_site7484],11 ± 0.64
5,AAAAAAAAAAGAAAGAGTACTTTTTCAATACATATA [XGTACX_site2468],11.1 ± 0.7
6,ATAAAGAAAAGGAACACACAAATATGTAAATATGTA [CACACA_site6356],10.06 ± 0.085
7,TTTTTCATTTAGCTTTTACACACTATATATTATTGA [CACACA_site7888],9.905 ± 0.064
8,GTATATTAATAAACATGTACACAATTTATTTATATT [XGTACX_site1012],11.5 ± 0.98
9,ATATGTATTAAGTGTACACATATAATGTATTTTGTT [CACACA_site4177],11.6 ± 0.92
10,AATATATATATGTGTACACATCCAAAATAGGCATAC [CACACA_site5705],11.7 ± 1.1
11,AAGTTATTTATATATACACACAAATATAAATAATAT [CACACA_site1228],9.97 ± 0.014
12,ATAATAAATTCTACGCGTACAAAACCATGAACATTA [XGTACX_site7505],11.7 ± 1.1
13,ATAAGTAATATAATATGTACATATATATATATATAT [XGTACX_site3818],11.2 ± 0.5
14,AAAAAAAAAAAATGTGCACACGCGTACAGACAAAAA [CACACA_site2005],11.8 ± 0.99
15,CCCTCAACGAATTTGAGTACACATTTTAAATGATAT [XGTACX_site7763],11.7 ± 1.1
16,CATATAAAAATGTGCACACACACACCCATATATATT [CACACA_site1526],10.4 ± 0.41
17,TCATATTTCCATAGGAGTACATAAAAAAAATAATAT [XGTACX_site7601],11.7 ± 1.2
18,ATAAAAATAAACATACGTACTTACACGAATATACAT [XGTACX_site5989],11.1 ± 0.65
19,ATATGAAATATATGTAGTACACATAATTAAAAGTAG [XGTACX_site6490],11.7 ± 0.86
20,AATAAAAGTTCACCTGTACACACATATATATATGTA [CACACA_site8500],11.3 ± 0.76
21,GTATTATAAAAAGGAAGTACATATATACATATTATA [XGTACX_site1271],11.3 ± 0.75
22,AGTATAACTTTTGCGCGTACACACATTTATCCTCTT [XGTACX_site429],11.6 ± 0.72
23,TTTATTTATTTTTGTTGTACACTTGTATATATTATT [XGTACX_site6486],11.4 ± 0.8

row,Sequence,gcPBM binding intensity (ln)
1,TTATTATAAAAATGTAGTACAATACTTTTTTTTTTT [XGTACX_site732],11.7 ± 0.84
2,ACATAAATAATAAAAACACACATATGTACAGATATA [CACACA_site5112],11.1 ± 0.59
3,AAAAAAAAAAAAACAAGTACAAAGGATAGAAAAAAA [XGTACX_site4133],11.2 ± 0.71
4,TTGTATTAAAATCAAGTGCATATAATTTAAGTTCAT [GTGCAC_site9495],10 ± 0.16
5,AAAAAAAAAAAAAGTAGTACATAATATGTTCCTCCT [XGTACX_site8356],11.6 ± 1
6,ATGAATATAAAATATACACACTTATATATCGAATGA [CACACA_site6240],9.79 ± 0.13
7,AACAGATAAAAGGGTACACACATATATACAAGTACA [CACACA_site7959],11.7 ± 0.83
8,AACATATAAAAATGTGCACACACACCCATATATATA [CACACA_site1525],10.4 ± 0.3
9,CATGCTTATATGTGCACACACAAAAGAAAAGAAAAA [CACACA_site1655],10.6 ± 0.62
10,ATAACTTTTGCGCGTACACACATTTATCCTCTTTAT [CACACA_site209],11.7 ± 0.96
11,TATGAGAACAAACATTGTACAATAAAAAGTAGATAT [XGTACX_site920],11.2 ± 0.35
12,TGTACGAGTCGTAGAGTGCAGTCTGGAGAAACGTAC [GTGCAC_site9682],11 ± 0.47
13,TATAAAAATAAAAAAAGTACACATAAAAATATATAT [XGTACX_site5189],11.5 ± 0.78
14,ATATATATTAACAATACACACGTGTATACCTTATTG [CACACA_site5258],10.5 ± 0.22
15,GCATTCATTTTTAATACACACAAAAAAAAAATAAAA [CACACA_site2408],10.2 ± 0.42
16,TACACACATTACAGATGTACATAAAATTAAAAAAAT [XGTACX_site1804],11.3 ± 0.71
17,GATATATATATTCACACACACATGGAAATATATATA [CACACA_site382],9.88 ± 0.028
18,ATATATATGGTCATTTGTACATATCGTGAGAGCTGC [XGTACX_site4117],11 ± 0.49
19,ATTTTATTTTTGTGCACACTGATAAATTGAAAAGAG [CACACA_site2948],10.8 ± 0.57
20,GTAAATACACATATGTGTACATATATATATATATAT [XGTACX_site3696],11.5 ± 0.86
21,AAAAATGTGCACACGCGTACACACAAAAAAAGAAAA [XGTACX_site4097],11.5 ± 0.79
22,TAATGGTATAAAAAATGTACATGTTTTTTTACAATT [XGTACX_site4285],11.2 ± 0.54
23,TAGAATAATCTATAAACACACAAACACAACAAAAGA [CACACA_site7861],10.3 ± 0.32

row,Sequence,gcPBM binding intensity (ln)
1,TGTTATTATTTGTACACACACATATAGATCCTTGTT [CACACA_site7667],11.3 ± 0.83
2,TAAACACATTATATATGTACATAATAAAAAAAAAAA [XGTACX_site7907],11.2 ± 0.83
3,CAGGGCAGGGGGAAGGGTACACATAAAAGAAAATAA [XGTACX_site172],11.7 ± 1.1
4,TATAATATAAAAATGAGTACATAGATAATAATATTT [XGTACX_site2376],11.3 ± 0.74
5,TGAAAAATAAATAAATGTACATATATATATATATAC [XGTACX_site7310],10.9 ± 0.49
6,ATATATTATCAACTTACACACAGAAAAATATAATAA [CACACA_site293],9.975 ± 0.092
7,CCTTTATAAAAAAGTAGTACACAATGAATTTATAAT [XGTACX_site5523],11.8 ± 1
8,AGAAAAATTATTTTGCGTACATATTTACAATAAAAA [XGTACX_site2144],11.5 ± 0.75
9,TTTTTTGAAAATAAAAGTACAAATTTTATATTTAAA [XGTACX_site2758],11 ± 0.88
10,GTATAACTTTTGCGCGTACACACATTTATCCTCTTT [CACACA_site208],11.7 ± 0.86
11,TAATAATAAATAAAATGTACATATGAACAAATAAGT [XGTACX_site6710],11.3 ± 0.61
12,AATTTACATATATATTGTACATTTATGTATATATAT [XGTACX_site4186],10.7 ± 0.52
13,TTTGTGTGTACGCGTGTGCACATTTTTTTTTTTTTT,11.7 ± 0.92
14,AATAAATAAATATATTGTACATATATATATATATAT [XGTACX_site8627],11 ± 0.53
15,TTATTTTTTTTGTGTTGTACAATTTATTACTACTAA [XGTACX_site346],11.3 ± 0.82
16,TAATGACAATAAAAATAAATAAATAAAAAAAAAAAA [TGCATGCA_negctrl_site321],9.51 ± 0.59
17,TTTATACTTTCAAAATGTACATATATATATATATAT [XGTACX_site6241],11.1 ± 0.63
18,GGTAGTTATTATCTCCGTACTTATAAAGAAAAAAGG [XGTACX_site4674],10.9 ± 0.63
19,TATACATAAAACAGTTCACACATTGTATGAATATAT [CACACA_site4751],9.855 ± 0.035
20,ATACATATATACATACGTACTTATATACATATGTGC [XGTACX_site5268],10.9 ± 0.42
21,AATAATCATTTTCATAGTACGTATGATTAGAAAAAA [XGTACX_site2589],11 ± 0.66
22,TACACAAACAGACACACACACACACGCGCACAAAAA [CACACA_site7192],10.6 ± 0.38
23,AATGAATAAATAAACACACACACATATATAAATATG [CACACA_site6160],10.05 ± 0.014

row,Sequence,gcPBM binding intensity (ln)
1,TTATATTTTTACAAGAGTACATATATATATATATAT [XGTACX_site5383],11.4 ± 1.1
2,CCCCATTTATCTTAAGCATGCCATGGTTTTAGATAT [TGCATGCA_site24],10.6 ± 0.42
3,TTTTGTGGAGGATGGTGTACGGTATTGTATTATTAC [XGTACX_site1942],11.1 ± 0.64
4,ATATTAATTCTACATTGTACACATGAAAAAATATAA [XGTACX_site8759],11.4 ± 0.96
5,AAATAATATATATACACACACACATATATATATACA [CACACA_site554],10.03 ± 0.028
6,TATATATATATAACAACACACACAGATCATAAAACT [CACACA_site8670],10.3 ± 0.27
7,TTATAAATATAATATTGTACAAAATTTTAACATGTC [XGTACX_site5259],10.9 ± 0.59
8,AATTATATAAGCCACGCATGTGTGCATAAAAATACA [TGCATGCA_site114],10.2 ± 0.14
9,AAAACTATTAAATGTAGTACATAATTATTGAAATAA [XGTACX_site8716],11.6 ± 0.91
10,AAAATTTTTCTTAAAGCATGCACAATTAAGAAGACG [TGCATGCA_site883],10.2 ± 0.13
11,TAGTAACTTGTATTCACACAAATTATATTATATTAC [CACACA_site5041],9.965 ± 0.021
12,CTTATTTCCTTTTGTAGTACCTTATAATATATATAA [XGTACX_site8873],11.3 ± 0.69
13,TAAAAGTTCACCTGTACACACATATAAATATGTACA [CACACA_site6901],11.7 ± 0.85
14,TTATTTTTTAGTAGTACACACTTTTTGTACCTTTTA [CACACA_site4503],11.8 ± 1.1
15,TTTTTATTTTTTAGTAGTACACACTTTTTGAACCTT [XGTACX_site1091],11.6 ± 0.97
16,TCGTATTTAAAATGTAGTACATAATTTGAAAAATAA [XGTACX_site5832],11.6 ± 0.83
17,TACTGAAATAATTATTTAAACGTTTTTATATGTATT [CACACA_negctrl_site487],9.83 ± 0.042
18,AAATTACTGTAAAAAAGTACAGAAGTTCTTATTTTT [XGTACX_site7416],11.5 ± 0.93
19,AAGGAACTATAATATACACACATAAGTGTACTTATA [CACACA_site7816],11.5 ± 1
20,AAATAAAGAAATATATGTACATATATATATATATAT [XGTACX_site5131],11.3 ± 0.43
